Compound activity from PubChem.
Compounds with a hit are over-represented: about 21% of the library has one in this group of screens.
Shiga inhibitor – blocks Shiga toxin action in Vero cells; Vero cells, Shiga toxin protein synthesis inhibition reporter; 290,000 compounds, 9.2% hits; AID 2315; inhibition, % at 38.7 µM; in the data active = inhibition mostly above about 28%, no sharp cut-off; inactive = mostly below about 43%; note: 0% is about no effect
AMA1 RON2 block – disrupts binding of P. falciparum AMA1 to RON2; AlphaScreen AMA1-biotinylated RON2 peptide binding; AID 720542; Potency, µM (titrated, usually from 58.2 µM), without a hit: at the highest dose activity change, negative = inhibition, most hits filed as inhibitors; 360,000 compounds, 0.2% hits;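 note: potency is the fitted concentration of half-maximal effect; 0% = vehicle wells and -100% = peptide control; nearly all actives have a fitted effect of over 45% in size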
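AMA1 (3D7) with his tag at 25 nM final met compounds first, then biotinylated RON2 peptide at 25 nM; detection used donor plus acceptor beads, 10 µg/mL apiece, read by AlphaScreen after 30 min at room temperature.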
CHX counter – counter-screen hit for Shiga toxin inhibitors, cycloheximide | max response, % | 300,000 compounds, 12% hits | cell reporter, cycloheximide protein synthesis inhibition counterscreen; in the data active = max response mostly above about 13%, no sharp cut-off; inactive = mostly below about 14%; note: read at 38.3 µM for the half of the compounds with a filed dose; 0% is about no effect
HCV inhibitor – HCV inhibition | Huh7.5.1 HCVcc-Cre infection, luciferase reporter, 44 h | Potency, µM (series often up to 41.8 µM), without a hit: top-dose activity change, negative = inhibition, actives largely listed as inhibitors | 340,000 compounds, 3.4% hits; note: potency is the fitted concentration of half-maximal effect; % is set by controls: 0 for no effect and ±100 for the full control effect
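Cells (1,000/well) were plated 4 h before compound, then infected with HCVcc-Cre virus (~0.5 moi). After 44 h further culture, infection was read as luciferase luminescence following a 15 min substrate incubation at room temperature.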
Pf growth 96h – P. falciparum growth inhibition at 96 hours | 320,000 compounds, 6.9% hits | Potency, µM (doses to about 28.7 µM), inactives show top-dose activity change, negative = inhibition, usual class: inhibitors | P. falciparum luciferase reporter growth, 96 h; note: potency is the fitted concentration of half-maximal effect; % is set by controls: 0 for no effect and ±100 for the full control effect
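Two parasite generations (96 h, 37 C, 5% CO2) of compound exposure in infected erythrocytes (0.05% parasitemia, 2% hematocrit). Luciferase-reporter P. falciparum; decreased luminescence indicates inhibited growth, aimed at apicoplast-acting delayed death.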
Pf growth 48h – P. falciparum growth inhibition at 48 hours (one generation) | P. falciparum luciferase growth in erythrocytes, 48 h | AID 504832 | 310,000 compounds, 5.9% hits | Potency, µM (titrated, usually from 28.7 µM), for inactives: top-dose activity change, negative = inhibition, usual class: inhibitors; note: potency is the fitted concentration of half-maximal effect; % is set by controls: 0 for no effect and ±100 for the full control effect
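Parasite viability was followed by luminescence of a genomically integrated firefly luciferase. Cultures held 0.1% parasitemia at 2% hematocrit (final), incubated under 5% CO2 at 37 C.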
* = called active by the depositor; ? = inconclusive; / = no result shown; [ ] = dose if it differs, or a comment. Unless noted, calls come from the whole dose curve; as a rule, active = well fitted curve in the direction sought with a large enough effect; inconclusive = small, poorly fitted or top-dose-only effect, or another doubt; inactive = no such curve, though single readings can be large; an effect the other way counts as inactive or inconclusive.

SMILES	Shiga inhibitor	AMA1 RON2 block	CHX counter	HCV inhibitor	Pf growth 96h	Pf growth 48h
CC(C)C[C@H](N)c1nnc(SCC(=O)Nc2ccc(Br)cc2)o1	-2.7	107.8%	-7.4	15.8%	48.3%	24.8%
COc1ccc(Nc2c3c(nc4ccccc24)CCCC3)cc1OC	-2.9	-17.7%	-7.3	?	0.8%	-17.7%
CCC(C)NC(=O)CSc1nc2ccsc2c(=O)n1-c1ccc(OC)cc1 (centres undefined)	-16.6	-0.2%	0.5	6.1%	11.7µM*	-20.0%
Clc1cccc(Cn2ncc3ccccc32)c1	44.0	1.1%	22.7	-13.2%	?	14.1%
CCOC(=O)CCCC(=O)N1CCOCCOCCOCC1	23.5	-0.1%	-0.5	10.6%	-17.4%	-26.0%
C[C@H](CO)N1C[C@H](C)[C@@H](CN(C)S(=O)(=O)c2ccccc2C#N)OCc2cn(nn2)CCCC1=O	/	7.0%	/	/	/	/
COc1ccccc1-c1nc(-c2ccc(C)nc2OC)no1	93.3*	-2.3%	48.8*	-25.7%	-18.4%	192.1%
NNC(=O)c1ccc(COCC(F)(F)F)cc1	-3.4	38.1%	8.0	2.2%	-19.8%	-8.8%
NNc1nc(Nc2ccccc2)nc(Nc2ccccc2)n1	35.8*	27.5%	28.0	-14.7%	348.6%	8.28µM*
COc1ccccc1-c1noc(Cn2cc(S(=O)(=O)N3CCCC3)ccc2=O)n1	/	-1.7%	/	-5.1%	?	?
O=C(Nc1ccc2ncccc2c1)Nc1ccc2ncccc2c1	46.8*	-9.0%	18.7*	-22.3%	?	?
Cc1ccc(C)n1-c1cccc(C(=O)Nc2ccccc2)c1	36.7	1.3%	17.5*	?	?	?
O=C1C(Cl)=C(Nc2ccc(F)cc2)C(=O)N1CCc1ccccc1	81.7*	-4.9%	59.4*	0.8%	?	7.8%
COCCNC(=S)N/N=C(\C)c1ccccc1OC	-2.1	41.5%[11.6 µM]	-2.4	15.1%	?	?
O=C1NC[C@H](CCCCN2C[C@H](Cc3ccc(O)cc3)N(CC3CCCCC3)C(=O)C2=O)N(CCc2ccc(O)cc2)C1=O	/	1.1%	/	/	/	/
COc1ccccc1NC(=O)C(=O)N/N=C/c1ccc([N+](=O)[O-])s1	-11.5	14.0%	-2.6	-16.3%	1.65µM*	2.62µM*
CCN(C(=O)CN1CCCC(C)C1)c1c(N)n(Cc2ccccc2)c(=O)[nH]c1=O (centres undefined)	/	-3.5%[11.6 µM]	/	0.4%	/	/
CC(/C=N/Nc1nc2ccccc2[nH]1)=C\c1ccccc1	12.6	59.8%	22.7*	?	?	?
CC(C)COc1ccc(C(=O)Nc2scc(-c3ccc(Cl)cc3Cl)c2C(N)=O)cc1	-13.4	-0.7%	3.1	12.6µM*	?	3.29µM*
CC1(C(=O)NCc2cccc3ccccc23)CCN1Cc1cccc2c1OCO2 (centres undefined)	/	-22.4%	/	/	/	/
CCOC(=O)/C(C#N)=C/Nc1ccccc1NS(=O)(=O)c1ccc(C)c(C)c1	-1.5	41.5%	-1.6	18.1%	2.94µM*	?
CCC(C)Sc1ccc(-c2nc3ccc(C)cn3c2NC2CCCCC2)cc1 (centres undefined)	/	-7.9%	/	-16.0%	?	11.7µM*
COc1ccc(Nc2ncnc3c2cnn3Cc2ccc(C)cc2)cc1	-19.2	-10.7%	-1.5	11.2µM*	/	-3.4%
